Compound activity as filed in PubChem.
Shown are actives, neighbours in structure and some others; about 6.2% of the full set was active somewhere.
ATXN viability = viability counter-screen for ATXN expression inhibitors. Potency, µM (top dose mostly 56.7 µM), usual class: cytotoxic. S2 cells (HEK-293 line with an ATXN2-luciferase reporter) viability, CellTiter-Fluor protease fluorescence, 24 h. 400,000 compounds, 0.49% hits; note: nearly all actives have a fitted effect of over 40% in size
ATXN2 expr inh = ATXN2 expression inhibition | HEK-293 ATXN2-luciferase reporter, luminescence, 24 h | Potency, µM (highest dose often 57 µM), hits mostly inhibitors | 360,000 compounds, 0.72% hits | AID 1745845; note: nearly all actives have a fitted effect of over 55% in size
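ATXN2-luciferase reporter cells (luciferase flanked by upstream and downstream ATXN2 gene portions) were treated 24 h at 37 °C with compounds at up to 57 uM. SteadyGlo luminescence gave expression; GF-AFC fluorescence gave viability.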
HT1080 IDH1KD tx = kills HT-1080 cells with IDH1 knockdown; HT-1080 IDH1 knockdown viability, ATP luminescence, 48 h; Potency, µM (titrated, usually from 46.1 µM), usual class: cytotoxic; 360,000 compounds, 2% hits
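After a 2 h attachment period, IDH1KD HT-1080 cells took pin-transferred compound for 48 h at 37 °C; ATP-based luminescence after 10 min room-temperature reagent incubation reported viability.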
HT1080NT lethal = kills 2HG-producing HT-1080-NT fibrosarcoma cells; HT-1080-NT fibrosarcoma viability, CellTiter-Glo ATP luminescence, 48 h; Potency, µM (doses to about 46.1 µM), hits mostly cytotoxic; 360,000 compounds, 1.6% hits;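 note: NT is the 2HG producing partner of a matched IDH1 knockdown line; nearly all actives have a fitted effect of over 55% in size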
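Fibrosarcoma NT cells, 750 per well in 5% FBS RPMI, were exposed to compound for 48 hours. Viability: CellTiter-Glo luminescence.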
KB-V1 MDR tox = KB-V1 MDR subline cytotoxicity | KB-V1 MDR cells viability, CellTiter-Glo, 72 h | Potency, µM (top dose mostly 46.1 µM), most hits filed as cytotoxic | 400,000 compounds, 3.4% hits; note: nearly all actives have a fitted effect of over 60% in size
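In this primary screen, KB-V1 cells overexpressing P-gp are incubated with library compounds (lowest to highest concentration) for 72 h at 37 degrees C before a luminescent ATP viability read.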
KB-3-1 cytotox = KB-3-1 parental cell cytotoxicity | KB-3-1 viability, CellTiter-Glo ATP luminescence, 72 h | Potency, µM (highest dose often 46.1 µM), usual class: cytotoxic | 400,000 compounds, 1.4% hits; note: nearly all actives have a fitted effect of over 60% in size
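Luminescent ATP read-out (CellTiter-Glo) measures survival of drug-naive KB-3-1 cells after 72 h compound exposure at 37 °C. Titration series was screened from lowest to highest concentration, with DMSO vehicle plates as background controls.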
Hits are given with their value; – = inactive; ? = inconclusive; · = not tested or not shown. Calls come from the whole dose curve; as a rule, active = well fitted curve in the direction sought with a large enough effect; inconclusive = small, poorly fitted or top-dose-only effect, or another doubt; inactive = no such curve, though single readings can be large; an effect the other way counts as inactive or inconclusive.

SMILES | ATXN viability | ATXN2 expr inh | HT1080 IDH1KD tx | HT1080NT lethal | KB-V1 MDR tox | KB-3-1 cytotox
O=C(C1CCN(c2ncnc3c2nc2n3CCCCC2)CC1)N1CCN(c2cccc(Cl)c2)CC1 | 18µM | · | – | ? | – | ?
CCC(C(=O)OCC(=O)c1c(N)n(CC(C)C)c(=O)n(C)c1=O)c1ccccc1 (centres undefined) | – | – | – | – | ? | ?
N=C1S/C(=C\c2ccc(-c3cccc(Cl)c3)o2)C(=O)N1c1nccs1 | 5.62µM | 3.55µM | ? | – | ? | 7.31µM
Cc1c(C(=O)NCCN2CCC(c3ccccc3)CC2)cnn1-c1nccc(-c2cccs2)n1 | 28.2µM | · | · | · | · | ·
O=C(Nc1ccccc1)c1ccc2c(c1)CCN2S(=O)(=O)c1ccccc1 | ? | · | – | – | – | ?
CN(Cc1cnn(-c2ccccc2)c1)C(=O)c1cccc(S(=O)(=O)N(C)c2ccccc2)c1 | ? | · | – | – | ? | –
Cc1ccnc(N2CCCC(C(=O)Nc3nnc(C)s3)C2)n1 (centres undefined) | – | – | – | – | – | –
COc1ccc(CNC(=O)c2cccn2-c2nnc(N3CCCC3)s2)c(OC)c1 | · | · | · | · | – | –
COc1cc(C(=O)Nc2ccc3ccccc3c2)cc(OC)c1OC | – | – | 0.58µM | 1.3µM | ? | ?
COc1ccc(-c2ccc(=O)[nH]n2)cc1 | – | – | – | – | 1.84µM | –
Cc1nc(Sc2ccccc2)c(C#N)c(C)c1[N+](=O)[O-] | – | – | ? | – | ? | –
CCOC(=O)c1c(C)c(C(=O)NCc2ccc3c(c2)OCO3)c(C)n1C | – | – | – | – | 18µM | –
C/C=C/c1ccc(OCCOc2cc(C=O)ccc2OC)c(OC)c1 | – | – | – | – | 14.6µM | –
COC(=O)c1ccc(C2C(C#N)=C(N)Oc3cc(N)ccc32)cc1 (centres undefined) | – | – | – | – | – | –
COc1ccc(NC(=O)NCCN2CCc3ccccc3C2)cc1 | – | – | – | – | – | –
CCN(CC)S(=O)(=O)c1ccc(N2C(=O)CC2(/C=C/c2ccccc2)C(=O)NC2CCCC2)cc1 (centres undefined) | – | – | – | – | 2.6µM | –
COc1ccc(CCNC(=O)c2cc3c(=O)[nH]c4ccc(C)cc4c3s2)cc1OC | – | – | · | · | – | –
CCC(Oc1ccccc1)C(=O)Nc1ccc2oc(-c3ccc(OC)cc3)nc2c1 (centres undefined) | – | – | · | · | – | –
Cc1csc(SCc2nc3sc4c(c3c(=O)[nH]2)CCC4)n1 | – | – | – | – | 5.2µM | –
CC(C)(C)c1ccc(-c2nc(-c3ccncc3)no2)cc1 | – | – | ? | – | 16.4µM | ?
COc1ccc(-c2nc(C3CCCCC3)no2)cc1OC | – | – | – | – | 16µM | –
Cc1ccc(-c2cc3ncc4c(n3n2)-c2cc(Cl)ccc2OC4)cc1 | – | – | · | · | – | –
CCOC(=O)c1[nH]c2ccc(F)cc2c1NC(=O)C(C)N1CCc2cc(OC)c(OC)cc2C1 (centres undefined) | ? | – | 16.4µM | ? | ? | 16.4µM
c1ccc(-c2cn3nc(-c4ccccc4)c(-c4ccccc4)nc3n2)cc1 | · | – | – | – | 13µM | –
O=C(O)c1cccc(N/N=C/c2cccs2)c1 | ? | 10µM | – | – | – | –
SMILES | ATXN viability | ATXN2 expr inh | HT1080 IDH1KD tx | HT1080NT lethal | KB-V1 MDR tox | KB-3-1 cytotox
Cc1cc(C(=O)COC(=O)C2=NNC(=O)CC2)c(C)n1-c1ccc(OC(F)F)cc1 | – | – | – | – | – | –
CC1(C(=O)NCC2CC2)Cc2c(-c3ccc4c(c3)OCO4)ccnc2O1 (centres undefined) | – | – | ? | ? | ? | 15µM
CCC1CN(Cc2cn[nH]c2-c2ccc(OC)cc2)Cc2cc(OC)ccc2O1 (centres undefined) | – | · | · | · | · | ·
COc1ccc(C)c2sc(N(CCN(C)C)C(=O)/C=C/c3cccs3)nc12 | ? | ? | ? | 20.6µM | ? | ?
CCn1ccc2c(OCC(=O)Nc3ccccc3C)cccc2c1=O | – | – | · | · | – | ?
O=C(Cc1ccccc1)NNC(=O)Nc1cccc(Cl)c1 | – | – | – | – | – | –
COCCN(C(=O)CCl)C(C(=O)NC1CCCCC1)c1ccccc1C (centres undefined) | · | ? | 13µM | ? | 21µM | 13µM
CC(=O)Nc1nonc1-c1nnc(SCC(=O)Nc2ccc(F)cc2F)n1-c1ccccc1 | ? | – | · | · | – | –
COc1cccc(/C=N/NC(=O)CCCC(=O)Nc2ccc(Br)cc2)c1 | – | – | – | – | 15µM | –
CCOc1ccc2c(c1)C(C)=CC(C)(C)N2S(=O)(=O)c1ccc(C)cc1 | ? | – | 1.8µM | 1.3µM | 5.8µM | 2.1µM
O=C(NC1CCCc2ccccc21)C1CCN(S(=O)(=O)c2ccccc2F)CC1 (centres undefined) | – | – | – | – | 7.31µM | –
Cn1nc(C(C)(C)C)cc1C(=O)N1CCCCC1c1cc(C(=O)NCc2ccc(F)cc2)no1 (centres undefined) | – | – | ? | – | 4.1µM | ?
O=C(N/N=C/c1ccccc1)NC1CCCCC1 | – | – | – | – | 16.4µM | –
CSc1ccc(-c2nc(CSCC(=O)NCCCN3CCCC3=O)c(C)o2)cc1 | – | – | – | – | – | –
Cn1c2c(c3cnc4cc(Cl)ccc4c31)CNCC2 | · | · | · | · | – | –
O=C(Nc1cccc(Br)c1)c1ccn[nH]1 | · | · | – | – | ? | 11.2µM
O=C(C=Cc1c(C(=O)O)[nH]c2cc(Cl)cc(Cl)c12)Nc1ccccc1 | · | – | · | · | · | ·
COc1cccc2c1C(=N)c1c(O)c3c(c(O)c1C2=O)CC(O)(C(C)=O)CC3OC1CC(N)C(O)C(C)O1 (centres undefined) | ? | 1.2µM | 21µM | 21µM | ? | ?
O=C(N/N=C/c1cc([N+](=O)[O-])ccc1O)c1cccc(N2CCCC2=O)c1 | ? | 17.8µM | ? | ? | – | ?
Cc1cccc(-n2nnc(C(=O)NCc3ccc4c(c3)OCO4)c2N)c1 | – | – | – | – | ? | –
CO[C@H]1C=CO[C@@]2(C)Oc3c(C)c(O)c4c(O)c(c5c(c4c3C2=O)NC2(CCN(CC(C)C)CC2)N=5)=NC(=O)C(C)=CC=C[C@H](C)[C@H](O)[C@@H](C)[C@@H](O)[C@@H](C)[C@H](OC(C)=O)[C@H]1C | · | – | · | · | · | ·
Cc1onc(-c2ccccc2)c1C(=O)N/N=C/c1cc(Br)c(O)c(Br)c1 | – | – | – | – | · | ·
